Source: PubChem BioAssay (several laboratories)
Sampled rows, rich in hits. Any-hit rate of the full collection: about 0.93%.
PTPN22 inh 2 = inhibitors of human LYP (PTPN22) phosphatase | Q9Y2R2 | recombinant LYP catalytic domain, DiFMUP fluorescence | inhibition, % at 2 µM | 96,000 compounds, 0.21% hits;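 active = inhibition at 2 µM at or above a set limit, the screen mean plus 3 SD, cut at about 24% in these data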;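 also: 0% = DMSO with enzyme and 100% = enzyme fully blocked by orthovanadate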
Target sequence (Q9Y2R2 whole entry, looked up, the tested form may be a part): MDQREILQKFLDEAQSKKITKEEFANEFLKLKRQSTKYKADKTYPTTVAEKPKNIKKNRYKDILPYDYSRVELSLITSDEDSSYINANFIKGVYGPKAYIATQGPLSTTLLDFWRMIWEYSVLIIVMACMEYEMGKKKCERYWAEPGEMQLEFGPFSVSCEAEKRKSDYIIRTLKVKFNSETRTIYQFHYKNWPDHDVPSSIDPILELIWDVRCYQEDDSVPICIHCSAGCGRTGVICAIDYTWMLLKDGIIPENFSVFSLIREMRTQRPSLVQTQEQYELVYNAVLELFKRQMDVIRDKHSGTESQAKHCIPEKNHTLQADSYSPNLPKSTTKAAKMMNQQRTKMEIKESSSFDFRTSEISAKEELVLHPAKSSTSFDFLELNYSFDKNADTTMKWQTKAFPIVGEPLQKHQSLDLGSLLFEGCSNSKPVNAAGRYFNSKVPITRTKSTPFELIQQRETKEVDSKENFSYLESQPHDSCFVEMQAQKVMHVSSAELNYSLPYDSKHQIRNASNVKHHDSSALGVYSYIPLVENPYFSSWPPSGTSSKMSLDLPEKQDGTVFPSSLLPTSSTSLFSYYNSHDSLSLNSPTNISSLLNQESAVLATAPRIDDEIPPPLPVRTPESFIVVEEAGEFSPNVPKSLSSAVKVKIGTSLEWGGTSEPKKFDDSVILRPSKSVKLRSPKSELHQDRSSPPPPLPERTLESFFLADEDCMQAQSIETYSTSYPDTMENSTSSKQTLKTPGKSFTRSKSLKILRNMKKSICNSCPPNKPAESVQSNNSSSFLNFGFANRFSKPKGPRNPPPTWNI
PLK1 PBD inh = Plk1 (human) PBD binding inhibition | Plk1 PBD phosphopeptide binding, fluorescence polarization | inhibition, %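 (tested at about 20 µM)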 | 97,000 compounds, 0.13% hits | AID 693; in the data active = inhibition above about 34%, passing the limit was not always enough
PTPN22 act = activators of human LYP (PTPN22) phosphatase; Q9Y2R2; recombinant LYP, DiFMUP fluorescence; 0 = plate median, 100 = signal doubled; activation, % at 2 µM; 96,000 compounds, 0.11% hits; AID 697;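 active = activation at 2 µM above a set limit, the mean plus 5 SD, cut at about 37% in these data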
PLK1 inh = PLK1 (human) kinase inhibition; P53350; AID 619; inhibition, % at 10 µM; 97,000 compounds, 0.53% hits; recombinant PLK1 kinase, TR-FRET peptide phosphorylation;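 active = inhibition of 50% or more in the single-concentration screen; inactive = inhibition below 50%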;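 also: 0% = DMSO max control and 100% = H-89 dihydrochloride min control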
Numbers without * were called inactive; . = not tested or not shown.

SMILES	PTPN22 inh 2	PLK1 PBD inh	PTPN22 act	PLK1 inh
Cn1c(=NC(=O)C2CCN(S(=O)(=O)c3cccs3)CC2)sc2ccccc21	0	0	-1	-47
c1ccc(CNc2ncnc3nc[nH]c23)cc1	5	17	-5	27
CCCC(=O)Nc1nc2c(OC)ccc(OC)c2s1	.	0	.	63*
CCCc1nnc(SCc2ccc(OC)cc2)n1N	9	8	-12	-15
CNC(=S)NNC(=O)c1cccn(Cc2ccc(Cl)c(Cl)c2)c1=O	69*	-5	-69	-5
O=C(CSc1cn(CCNC(=O)c2ccccc2)c2ccccc12)NCc1ccco1	.	-4	.	67*
O=C(O)C1C2C=CC(C2)C1C(=O)Nc1ccc2c(c1)OCCO2 (centres undefined)	-8	7	7	-7
Cc1ccccc1NC(=O)CN(c1ccc(F)cc1)S(C)(=O)=O	-9	4	8	-15
Cc1cnc(N)c2c(=O)oc3ccccc3c12	.	-18	.	52*
CCOc1ccc(C2=Nn3c(nnc3-c3ccc(OC)cc3)SC2)cc1	6	1	-6	-9
CN=C(NC#N)SCC(=O)c1ccc(Cl)cc1Cl	-4	9	5	62*
CCCCNC(=O)CS(=O)Cc1nc(-c2cccc(Cl)c2)oc1C (centres undefined)	.	-1	.	65*
O=C(N/N=C/c1c[nH]c2ccc(Br)cc12)c1ccn(Cc2ccc(Cl)cc2)n1	2	-10	1	-7
Cc1onc(-c2ccccc2)c1C(=O)N1CCc2ccccc21	-5	-29	6	-5
COc1cc(OC)cc(-c2nc3nc(C)c(CCC(=O)O)c(C)n3n2)c1	-4	-29	1	-8
CCn1cc(C(=O)N2CC(C)CC(C)C2)c(=O)c2cc(S(=O)(=O)N3CCOCC3)ccc21 (centres undefined)	-12	-3	10	-2
CCOCCCNC(=O)c1cn(C)c2ccc(S(=O)(=O)N(C)C3CCCCC3)cc2c1=O	2	-15	-4	-2
Cc1ccc(-n2nc3c4c(cccc4c2=O)-c2ccccc2-3)cc1	32*	17	-28	-5
CC1CCCCN1CCNC(=O)c1cnn2ccccc12 (centres undefined)	.	-4	.	69*
CNC(=O)NC(=O)CSc1ccc(NC(C)=O)cc1	-2	-3	0	-7
C=CCNC(=O)C1CC(=O)N(c2ccc(C)cc2)C1 (centres undefined)	.	-18	.	59*
O=C(NCC1(c2ccccc2)CCCC1)C(=O)N1CCOCC1	5	14	-6	-10
O=C(CSc1nnc(-c2ccc(Cl)s2)o1)N1CCCc2ccccc21	24*	12	-24	-12
CCOC(=O)C1=C(C)OC(N)=C(C#N)C1c1c(C)nn(-c2ccc(C)cc2)c1Cl (centres undefined)	33*	-8	-30	-8
CNC(=S)NNC(=O)c1cccn(Cc2cccc(Cl)c2)c1=O	60*	7	-59	-4
SMILES	PTPN22 inh 2	PLK1 PBD inh	PTPN22 act	PLK1 inh
Cc1cccnc1Nc1nc(-c2ccc(O)cc2O)cs1	-9	15	7	10
Cc1ccc(C(=O)NCCn2cc(SCC(=O)Nc3cc(C)on3)c3ccccc32)cc1	.	-3	.	62*
COc1ccc(CN2CCN(C(=O)c3ccco3)CC2)cc1	37*	-14	-36	-6
Cc1ccccc1-c1nc(CS(=O)CC(=O)NCCN2CCOCC2)c(C)o1 (centres undefined)	-7	-24	4	0
Cc1ccc(-c2nc(CS(=O)CC(=O)NCCN3CCCC3)c(C)o2)cc1 (centres undefined)	.	0	.	63*
CN(CC(CC(=O)Nc1nncs1)c1ccccc1)S(=O)(=O)c1ccc(Br)cc1 (centres undefined)	-17	35	16	-10
CCCn1c(Nc2ccccc2)nc2ccccc21	-7	8	7	-3
C=CCNC(=O)c1ccc(Cl)cc1Cl	-4	18	3	-7
CCOC(=O)c1ccc(NC(=O)CCc2nc(-c3ccc(C)cc3)no2)cc1	-2	-3	5	64*
Cc1nc(-c2cccnc2)sc1C(=O)Nc1ccc(Cl)cc1	12	-4	-8	-8
Cc1c(C(=O)O)nn(-c2ccccc2)c(=O)c1C#N	.	1	.	63*
CC(=O)N(CN1C(=O)c2ccccc2C1=O)c1cccc(C)c1	6	-1	-8	-10
CCC(=O)Nc1nc2c(OC)ccc(OC)c2s1	-6	12	2	-13
